Rows were chosen to be rich in hits. Some 2.8% of all compounds tested hit in one or more screens of this group.
IP6K1 inh = Primary qHTS assay for small molecule inhibitors of Inositol hexaphosphate kinase 1 (IP6K1); Inositol hexakisphosphate kinase 1 (Homo sapiens), Q92551; IP6K1 kinase, ADP-Glo luminescence, 2 h; hits give low values; activity change, % (series mostly up to about 58 µM); 140,000 compounds, 0.81% hits; AID 1645851, 2021; in the data active = activity change below about -25%
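ADP-Glo luminescence measures ADP made by human IP6K1 during a 2 h RT reaction with ATP/IP6 (mix at 1.3 mM/130 uM); top library doses 57.5 and 19.1 uM final.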
KDM5B inhibitor = Primary screen for KDM5B Histone Demethylases FDH-coupled qHTS; Lysine-specific demethylase 5B (Homo sapiens), Q9UGL1; Potency, µM (doses to about 57.7 µM), most hits filed as inhibitors; KDM5B demethylase, FDH-coupled NADH fluorescence (FDH is formaldehyde dehydrogenase); 220,000 compounds, 2.6% hits; note: nearly all actives have a fitted effect of over 70% in size
Target sequence (Q9UGL1 whole entry, looked up): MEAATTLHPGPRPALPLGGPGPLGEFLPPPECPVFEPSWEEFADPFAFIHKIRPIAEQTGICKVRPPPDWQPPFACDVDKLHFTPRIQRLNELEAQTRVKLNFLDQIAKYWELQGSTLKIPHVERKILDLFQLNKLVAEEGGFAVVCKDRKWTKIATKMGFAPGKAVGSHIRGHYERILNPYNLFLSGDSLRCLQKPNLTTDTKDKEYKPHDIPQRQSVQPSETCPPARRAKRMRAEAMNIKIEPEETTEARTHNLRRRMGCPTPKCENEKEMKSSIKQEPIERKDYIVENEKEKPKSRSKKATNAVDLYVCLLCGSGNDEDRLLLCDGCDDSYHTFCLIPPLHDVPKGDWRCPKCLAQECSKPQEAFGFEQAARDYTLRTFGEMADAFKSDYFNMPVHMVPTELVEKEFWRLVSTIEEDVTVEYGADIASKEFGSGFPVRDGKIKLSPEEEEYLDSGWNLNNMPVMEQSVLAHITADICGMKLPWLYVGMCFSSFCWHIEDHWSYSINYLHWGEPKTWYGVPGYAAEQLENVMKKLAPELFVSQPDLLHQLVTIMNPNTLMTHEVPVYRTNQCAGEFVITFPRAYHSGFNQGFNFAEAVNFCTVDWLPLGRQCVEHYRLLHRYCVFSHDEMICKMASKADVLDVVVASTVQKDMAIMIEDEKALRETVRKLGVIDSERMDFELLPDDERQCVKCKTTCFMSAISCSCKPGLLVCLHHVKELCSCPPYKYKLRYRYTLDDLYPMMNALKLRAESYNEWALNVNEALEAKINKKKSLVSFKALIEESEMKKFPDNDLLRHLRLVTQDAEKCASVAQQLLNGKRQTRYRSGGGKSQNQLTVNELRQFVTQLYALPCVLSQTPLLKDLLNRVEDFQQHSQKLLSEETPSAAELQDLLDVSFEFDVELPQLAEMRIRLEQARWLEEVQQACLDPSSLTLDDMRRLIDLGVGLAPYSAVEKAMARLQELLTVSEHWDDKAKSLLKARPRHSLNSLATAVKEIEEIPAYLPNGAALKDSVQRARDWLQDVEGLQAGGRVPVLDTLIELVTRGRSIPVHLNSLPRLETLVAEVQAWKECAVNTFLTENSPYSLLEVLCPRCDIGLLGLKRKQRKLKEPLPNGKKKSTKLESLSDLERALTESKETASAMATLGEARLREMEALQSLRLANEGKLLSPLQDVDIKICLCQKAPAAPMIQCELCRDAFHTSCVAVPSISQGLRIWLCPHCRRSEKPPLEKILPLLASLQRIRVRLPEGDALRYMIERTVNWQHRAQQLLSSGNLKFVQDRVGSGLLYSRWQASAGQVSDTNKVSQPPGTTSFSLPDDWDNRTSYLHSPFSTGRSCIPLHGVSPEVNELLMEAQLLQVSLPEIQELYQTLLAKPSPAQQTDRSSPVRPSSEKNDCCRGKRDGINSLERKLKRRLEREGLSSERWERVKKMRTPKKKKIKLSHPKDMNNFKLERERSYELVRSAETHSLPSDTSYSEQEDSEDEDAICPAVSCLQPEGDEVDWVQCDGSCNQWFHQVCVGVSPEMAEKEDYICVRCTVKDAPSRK
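Inhibition is measured as reduced NADH fluorescence generation from FDH coupling to formaldehyde release. Truncated KDM5BΔAP at 200 nM final acts on H3K4me3 peptide (12.5 µM in substrate mix) in pH 7.5 HEPES buffer with Tween-20, 30 min, room temperature.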
IP6K1 inh cnf = Confirmatory qHTS assay for small molecule inhibitors of Inositol hexaphosphate kinase 1 (IP6K1); shares compounds with IP6K1 inh; 1,200 compounds, 13% hits; Potency, µM (series often up to 49 µM), most hits filed as inhibitors; recombinant IP6K1 kinase, ADP-Glo luminescence, 2 h; note: nearly all actives have a fitted effect of over 65% in size
Hits are given with their value; - = inactive; ? = inconclusive; . = not tested or not shown. Unless noted, calls come from the whole dose curve; as a rule, active = well fitted inhibition curve with a large enough effect; inconclusive = small, poorly fitted or top-dose-only effect; inactive = no such curve, though single readings can be large or run the other way.

SMILES	IP6K1 inh	KDM5B inhibitor	IP6K1 inh cnf
O=C(NC1CCCCC1)c1nc2sccn2c1-c1ccc(F)cc1	-	.	.
O=C(NCc1ccc2c(c1)CCN2C(=O)c1ccncc1)c1ccccc1Br	-	-	.
NC(=O)Cc1c[nH]c2ncc(-c3ccccc3F)cc12	-38	35µM	?
COc1ccccc1C(=O)Nc1ccc(S(=O)(=O)Nc2nc(C)cc(C)n2)cc1	-29	?	?
COc1ccc(-c2cc(C(=O)NCC[S+](C)(=O)[O-])c3c(c2)N(C)CCO3)cn1	-	32µM	.
Cc1cccc(N2CCN(c3ccc(C(=O)O)cc3NC(=O)c3cccc(Cl)c3)CC2C)c1 (stereo not drawn)	-28	?	?
Cc1cc(C)c(NC(=O)Cn2c(=O)n(-c3ccc(F)cc3)c(=O)c3c(C)c(C(=O)N(C)C)sc32)c(C)c1	-27	-	-
Cc1ccc(S(=O)(=O)N(C)CC2CCOCC2)c(C)c1	-	-	.
COc1ccc(CCc2nc3nccc(-c4ccncc4)n3n2)cc1	-	-	.
CC(=O)N1N=C(c2ccc3c(c2)OCO3)CC1c1ccc2nccnc2c1 (stereo not drawn)	.	-	.
O=C(NCc1ccccc1F)c1ccc2c(c1)CN(C1CCCC1)CCO2	-	.	.
Cc1c(Cl)cccc1-n1ncc(C(=O)Nc2ccc(Br)cc2F)c1C1CCNCC1	-26	?	?
CCCCOC(=O)/C(C#N)=C/c1ccc(-c2ccc(Br)cc2)o1	-31	-	-
C[S+](=O)([O-])c1cccc(NC(=O)Cc2c[nH]c3ncc(-c4ccccc4)cc23)c1	-26	32µM	?
COc1ccc(-c2cnc3[nH]cc(CC(=O)Nc4cccc(N(C)C)c4)c3c2)cc1	-	?	.
COc1cncc(-c2cc(C(=O)NCc3cccnc3)c3c(c2)N(C)CCO3)c1	-28	-	?
CN(C)C[C@@H]1CN(c2ncccn2)C[C@H]1NC(=O)c1cccc(C#N)c1	-	?	.
COc1ccc(N(CC(=O)NCc2ccc(C)cc2)S(=O)(=O)c2c(C)[nH]c(=O)[nH]c2=O)cc1	-25	-	-
CCOc1cccn2c(=O)c(-c3cc(C)n(-c4ccc(Cl)cc4)n3)c(C)nc12	-	?	.
O=C(Nc1cccc(C(F)(F)F)c1)c1nc2c(o1)CCN(Cc1nccs1)CC2	-	-	.
O=C(Nc1ccccc1)c1cc2n(n1)CC(c1ccc(Cl)cc1)OC2 (stereo not drawn)	-	?	.
CSc1ccccc1NC(=O)CC(C)(C)CC(=O)O	.	-	.
Cc1ccc(-c2cc(C(=O)N3CCC(c4nc(C5CCOCC5)no4)C3)c3ccccc3n2)cc1C (stereo not drawn)	-28	25µM	-
O=C(CCc1ncc(-c2ccccc2F)o1)N1CCN(c2ccc([N+](=O)[O-])cc2)CC1	.	-	.
CC(C)c1nc(N2CCOCC2)ncc1C(=O)O	-	?	.
SMILES	IP6K1 inh	KDM5B inhibitor	IP6K1 inh cnf
O=C(O)c1ccc(CN2CCOC[C@H]2c2ncc(-c3ccc(C(F)(F)F)cc3)[nH]2)cc1	-	-	.
O=C1CCN(C(=O)[C@@H]2CCCN2S(=O)(=O)c2ccc3c(c2)CCC3)CCCCCCN1	-	-	.
O=C(C1C2C(=O)N(Cc3ccc(F)cc3)C[C@@]23C=C[C@@H]1O3)N1CCSCC1 (stereo partly drawn)	-	-	.
COC(=O)/C=C/C12COC(C)(C)C1C(O)C(OC(C)=O)C1(C)C2CCC2(C)C(c3ccoc3)OC(=O)C3OC321 (stereo not drawn)	-	.	.
C[C@@H]1COC(Nc2ccc3ncnc(Nc4ccc(OCc5nccs5)c(Cl)c4)c3c2)=N1	-34	.	?
COCCN1Cc2[nH]nc(-c3ccccc3OCc3ccccc3)c2CC1=O	-	-	.
NCC(=O)Nc1ccc(-n2nc(C(F)(F)F)cc2-c2ccc3c(ccc4ccccc43)c2)cc1	-35	.	?
CC(C)(C)C(=O)COC(=O)c1ccccc1Cl	.	-	.
CCC(C(=O)Nc1ccc(F)c(Cl)c1)n1nc(-c2ccccc2)ccc1=O (stereo not drawn)	.	-	.
CN(Cc1cnn(C)c1)C(=O)C1C2C(=O)N(Cc3ccc(F)cc3)C[C@@]23C=C[C@@H]1O3 (stereo partly drawn)	-42	-	-
O=C1CC(c2ccc(F)cc2)c2c(c3ccccc3[nH]c2=O)O1 (stereo not drawn)	-28	?	-
O=C(Nc1cccc(-c2cccc(Cl)c2)c1)C1CCN(Cc2ccc(CO)o2)CC1	.	-	.
CCC(CC)C(=O)NCCc1c[nH]c2ccc(C)cc12	.	-	.
O=C1CC(c2ccccc2)N(C(=O)C2CC2)CCCN(C(=O)c2cc3ccccc3[nH]2)CCN1 (stereo not drawn)	-	?	.
OCC1CN(Cc2cc(Br)ccc2F)CC12CCNCC2 (stereo not drawn)	-	-	.
NC(=O)N1CCC(CC(=O)N2CCC(C3c4ncc(Br)cc4CCc4cc(Cl)cc(Br)c43)CC2)CC1 (stereo not drawn)	-40	.	?
N#C/C(=C/c1ccccc1Cl)c1nc2ccccc2c(=O)[nH]1	-	-	.
CC(=O)N1CC2(Cc3ccccc3N(C(C)=O)C2)C1	-	-	.
Cc1c(-c2ccccc2)oc2c(C(=O)OCC(=O)N3CCNC3=O)cccc2c1=O	.	-	.
Cn1cc(-c2cccnc2)c2nc(COc3ccccc3)cn2c1=O	-	-	.
O=C(NC1CCCCC1)c1ccc2nnc(-c3ccc(F)cc3)n2c1	-	.	.
Cc1noc(-c2cccs2)c1C(=O)NCc1ccccc1Cl	-	?	.
COc1ccc(-c2cnc(Nc3cc(F)cc(N4CCOCC4)c3)c3c2CCO3)cn1	-	?	.
O=C1NC2(CCCCC2)N(C(=O)c2ccccc2Cl)C2=C1CCCC2	.	-	.
CC(C)CCC1=NC2(CCN(C(=O)CCN3CCCCC3=O)CC2)C(=O)N1	-35	-	-
SMILES	IP6K1 inh	KDM5B inhibitor	IP6K1 inh cnf
NC(=O)Cc1c[nH]c2ncc(-c3cccc(O)c3)cc12	-38	?	?
Cc1ccccc1-c1cc(O)c2c(c1)CN(C(=O)C1CCNCC1)CCO2	-	-	.
CN1CCOc2c(C(=O)NCc3cccnc3)cc(-c3ccccc3F)cc21	-29	25µM	-
O=C(NCC1COc2ccccc2O1)c1ccccn1 (stereo not drawn)	.	-	.
CNC(=O)CCn1ncc2cc(OCc3ccccc3-c3ccc(F)cc3OC)ccc21	-	?	.
Cc1ccc(C(C(=O)N2CCC(Cc3noc(C)n3)CC2)N(C)C)cc1 (stereo not drawn)	-27	-	-
CC(C)(C(=O)O)c1cnc(N2CCN(CCO)CC2)nc1N1CCOCC1	-	-	.
O=C(Nc1ccc(Cl)cc1)N1CCCC(c2nn(-c3ccc(Cl)cc3)c(=O)[nH]2)C1 (stereo not drawn)	-	-	.
Cc1nc(C)c(C(=O)N2CCOCC(O)(CN3CCCC3)C2)s1 (stereo not drawn)	-	?	.
O=C(CN1CCOc2ccccc2C1)N[C@H]1CCOC[C@H]1C1CCOCC1	-	-	.
O=C(Cn1cc(SCc2cccc(F)c2)c2ccccc21)N1CCOCC1	-	?	.
O=c1nc(-c2ccccn2)sc2ccccc12	-54	.	-
CCCCn1c(=O)[nH]c(=O)c2c1nc(CSc1nnc(C(F)(F)F)n1C)n2CC	.	-	.
CC(C)CC(NC(N)=O)C(=O)NCc1cccc(C(F)(F)F)c1 (stereo not drawn)	.	-	.
CNC(=O)c1cccc(-c2cnc(Nc3ccncc3)c3c2CCO3)c1	-	-	.

Screening results (PubChem)
